Where “and” joins values, the source holds several entries; their conditions need not be identical. Identical values can stand only once. Hit rate of the full screen: of about 310,000 compounds, about 18,000 (5.8%) were called active. Entries that show only a call come without a potency. About 22% were inconclusive and are not listed. Calls follow the shape of the dose curve; as a rule, active = well fitted inhibition curve with a large enough effect; inconclusive = small, poorly fitted or top-dose-only effect, or another doubt; inactive = no such curve, though single readings can be large or run the other way. The full list was thinned out, with actives kept by preference. The source holds several records for some structures; these can differ, active in one and inactive in another.
Potency is read from the fitted curve at half-maximal effect.

This experiment can be described thus: Primary qHTS for delayed death inhibitors of the malarial parasite plastid, 48 hour incubation. The note with it: P. falciparum luciferase growth in erythrocytes; series mostly up to 28.7 µM. An excerpt:
The goal of this screen is to discover new antimalarial compounds that act by inhibiting the development of the apicoplast in the malarial parasite Plasmodium falciparum. The biochemical processes that make this organelle essential for erythrocytic stage parasites are not well understood. However, antibiotics such as azithromycin and tetracycline, which target the apicoplast translational machinery, have a potent antimalarial effect.
We have developed a cell-based assay that measures parasite growth based on the expression of an integrated copy of a firefly luciferase reporter. To detect small molecules that cause this "delayed death" phenotype, erythrocytes infected with the luciferase-expressing parasites were incubated with compounds for either one or two generations, corresponding to 48 and 96 hours, respectively. Compounds that inhibit parasite growth in the second generation, but not the first, should be enriched in antimalarials that target the apicoplast. Growth inhibition is detected by a decrease in luciferase activity.
Assay Provider: David Fidock and Eric Ekland, Columbia University
Keywords: NIH Roadmap, MLPCN, MLI, MLSMR, qHTS, NCGC, qHTS, malaria, luciferase, viability
Four microliters of culture medium (RPMI 1640 with 0.5% w/v Albumax (GIBCO), 24 mM sodium bicarbonate and 10 ug/mL gentamycin) were dispensed by a Multi-drop Combi into white solid 1536-well plates (Grenier) and 23 nL compound was added by a pin tool. Four microliters of infected erythrocytes (2% hematocrit, 0.1% parasitemia final concentration) in culture medium were dispensed and the plates incubated for 48 hours at 37 C in 5% CO2. Two microliters of luciferase detection reagent was added and luminescence was detected by a ViewLux (PerkinElmer) reader.
(In qHTS, concentration-response curves come from the screen itself.)
For `CCN(CC(=O)Nc1ccccc1C(F)(F)F)C(=O)CSCc1c(C)noc1C`, the Potency result is “inactive”.
For the compound `COc1ccc(NCCc2ccccn2)cc1`, the Potency result is “inactive”.
For `CCOC(=O)CN1C(=O)N[C@@H](c2ccc(Br)cc2)C(C(C)=O)=C1C` the value was “inactive”.
For `CN(C(=O)CN(CCO)CC(=O)N(C)C(C)(C)Cc1ccccc1)C(C)(C)Cc1ccccc1` the value was “inactive and 9.28 µM (active)”; for `Clc1ccc(N/N=C/c2cccs2)nn1`, “inactive”; for `CN(CC(=O)Nc1c(Cl)cccc1Cl)C(=O)CNC(=O)C1CCCCC1`, “inactive”.
As for `CCC(c1nnnn1Cc1ccccc1)N(Cc1cc2cc(OC)ccc2[nH]c1=O)CC1CCCO1` (centres undefined), the Potency is 5.86 µM (active).
Then `Cc1ccc2nc3n(c(=O)c2c1)CCC3`, with “inactive”; and `CCC(c1nnnn1Cc1ccco1)N(CCc1ccccc1)Cc1cc2ccc(OC)cc2[nH]c1=O` (centres undefined), with 5.86 µM (active).
On to `C[C@H](C(=O)CC(=O)OC(C)(C)C)[C@H](O)c1ccc(C(F)(F)F)cc1`, for which the Potency entry is “inactive”.
`Cc1n[nH]c(=O)c2c(NC(=O)CSc3cc(Cl)ccc3Cl)oc(C)c12`: the Potency result is “inactive”.
Then `COc1ccc(CNC(=O)C2CCN(C(=O)c3ccco3)CC2)cc1`, with “inactive”; and `COc1ccc(-n2nc(C(=O)NCC(=O)N3CCC(C(N)=O)CC3)c3ccccc3c2=O)cc1OC`, with “inactive”; and `CC(C)C(=O)Nc1cccc(NC(=S)NC(=O)C(c2ccccc2)c2ccccc2)c1`, with 11.7 µM (active).
For the compound `O=c1cc(CO)oc(CN2CCC(Cc3ccccc3)CC2)c1O`, the Potency result was “inactive”.
For `COc1ccccc1NC(=S)NC(=O)C(C)C` the value was “inactive”; for `CCCCn1c(SCC(=O)N2CCCC2=O)nc2cc(S(N)(=O)=O)ccc21`, “inactive”.
For `O=C(NC1CCc2ccccc21)C12CN(Cc3ccccc3)CC1C(c1cccc([N+](=O)[O-])c1)=NO2` (centres undefined) the value was 3.7 µM (active); for `CCc1ccc2nc(N(CCCN(C)C)C(=O)c3ccc4c(c3)OCCO4)sc2c1`, 3.29 µM (active).
Then `N#Cc1ccc(C(=O)OCC(=O)NC(=O)NC2CCCCC2)cc1`, with “inactive”.
For the compound `COCCOC1CCN(C(=O)c2ccc(OC)c(OC3CCN(C(C)C)CC3)c2)CC1`, the Potency entry was “inactive”.
For `CCOc1cc(C2/C(=C(/O)c3ccc(S(=O)(=O)N4CCCCC4)cc3)C(=O)C(=O)N2CCOC)ccc1O` (centres undefined), the Potency entry is “inactive”.
Take `CCc1ccc(OCC2c3cc(OC)c(OC)cc3CCN2C(C)=O)cc1` (centres undefined): the Potency result was “inactive”.
Take `O=C(COC(=O)c1ncc(Cl)c(Cl)c1Cl)NCc1ccccc1`: the Potency result was “inactive”.
For the compound `CC1CCN(C(=O)/C(=C\c2ccccc2F)NC(=O)c2ccccc2)CC1`, the Potency result was “inactive”.
Then `O=C(Nc1cc2c3c(c1)CC(=O)N3CCC2)c1ccccc1F`, with “inactive”; and `CCOC(=O)N1CCN(C(=O)c2cn(C)c3ccc(S(=O)(=O)N4CCCC4)cc3c2=O)CC1`, with “inactive”.
Take `CC(C)C(=O)NC(=S)Nc1ccccc1F`: the Potency entry was “inactive”.
Consider `Cc1cc(C)c2[nH]c(=O)c(C(c3nnnn3Cc3ccc4c(c3)OCO4)N3CCCC3)cc2c1` (centres undefined), for which the Potency was 13.1 µM (active).
For `O=C(COC(=O)c1ccc(F)cc1)NCCCc1ccccc1` the value was “inactive”.
For `Fc1ccccc1C(c1nnnn1Cc1ccc2c(c1)OCO2)N1CCN(Cc2ccccc2)CC1` (centres undefined) the value was 6.57 µM (active); for `COc1cccc(CN2CCN(Cc3ccc4cccc(F)c4n3)CC2CCO)c1` (centres undefined), “inactive”; for `O=C(N/N=C/c1ccccn1)c1cccnc1`, “inactive”.
Then `COc1cc2c(C(=O)N(C)c3cc(Cl)ccc3OC)cn(C)c(=O)c2cc1OC`, with “inactive”.
For the compound `Cc1cc(/C=N/NC(=O)c2cccnc2)c(C)n1CC(C)C`, the Potency entry is “inactive”.
Then `CCOc1cc(C2C(C(=O)c3ccco3)=C(O)C(=O)N2Cc2ccccc2)ccc1O` (centres undefined), with “inactive”; and `CN(CC(=O)NCc1ccc2c(c1)OCO2)CC(=O)Nc1ccc(F)c(F)c1F`, with “inactive”; and `O=C(CN1C(=O)CC(c2ccccc2)S(=O)(=O)c2ccccc21)NC1CCCC1` (centres undefined), with “inactive”.
Turning to `C[C@]12CC[C@@H]3c4ccc(O)cc4C[C@@H](CCCCCCCCCS(=O)CCCC(F)(F)C(F)(F)F)C3[C@@H]1CC[C@@H]2O` (some centres undefined), the Potency is 9.53 µM (active).
Then `CCN(CC)CCN(C(=O)c1ccc(S(=O)(=O)N2CCOCC2)cc1)c1nc2cc3c(cc2s1)OCCO3`, with “inactive”; and `COc1ccc(CN2CCCC(C(=O)N3CCCCC3)C2)cc1` (centres undefined), with “inactive”; and `CSc1ccccc1NC(=O)COC(=O)CCCOc1ccc(C)cc1`, with “inactive”.
Turning to `CCCCCCCCC(=O)NCCOc1ccccc1`, the Potency entry is “inactive”.
Turning to `COc1cccc(CN(C)CC(=O)NCc2ccccc2Cl)c1OC`, the Potency result was “inactive”.
Turning to `O=C1CCCC2=C1C(c1cccs1)CC(=O)N2c1ccc(F)cc1` (centres undefined), the Potency result is “inactive”.
As for `Cc1ccc(S(=O)(=O)Cn2nnnc2CN2CCN(Cc3ccc4c(c3)OCO4)CC2)cc1`, the Potency entry was “inactive”.
For `Cc1ccnc(N2CCCC(C(=O)Nc3cc(F)ccc3C)C2)n1` (centres undefined) the value was “inactive”; for `Cc1cc(=O)oc2cc(OCC(=O)N3CCN(c4ccc(F)cc4)CC3)c(Cl)cc12`, “inactive”.
Then `CCn1c(=N)c(S(=O)(=O)c2ccc(F)cc2)cc2c(=O)n3ccccc3nc21`, with “inactive”; and `COc1ccc(C(=O)NCC(=O)N/N=C/c2cccnc2)cc1`, with “inactive”; and `COc1ccc(Cc2nnc(NC(=O)c3ccc(OC)cc3OC)s2)cc1`, with 1.65 µM (active).
Then `COC(=O)c1ccc(/C=N/NC(=O)C(=O)N2CCCCCC2)cc1`, with “inactive”; and `O=C(c1cccnc1)N1CCN(S(=O)(=O)c2cccs2)CC1`, with “inactive”.
Turning to `Cc1nn(-c2ccccc2)c(C)c1NC(=O)COC(=O)Cc1ccccc1`, the Potency entry was “inactive”.
For `COc1ccccc1CNC(=O)COC(=O)CNS(=O)(=O)c1ccc(NC(C)=O)cc1` the value was “inactive”.
`CCOC(=O)c1cc2c(=O)n3ccccc3nc2n(CC(C)C)c1=NC(=O)c1c(-c2c(F)cccc2Cl)noc1C`: the Potency is 2.33 µM (active).
In the case of `CC(C)n1c(=O)[nH]c2cc(C(=O)Nc3ccccc3)ccc21`, the Potency entry was “inactive”.
As for `CCOC(=O)C1(Cc2cccc(OC)c2)CCN(Cc2csc(C(C)=O)c2)CC1`, the Potency entry was “inactive”.
For `CC[C@]1(O)CC2CN(CCc3c([nH]c4ccccc34)[C@@](C(=O)OC)(c3cc4c(cc3OC)N(C=O)[C@H]3[C@@](O)(C(=O)OC)[C@H](OC(C)=O)[C@]5(CC)C=CCN6CC[C@]43[C@@H]65)C2)C1` (some centres undefined) the value was 0.147 µM (active); for `COc1cccc(NC(=O)N2CCCC2C(=O)NC2CCCCC2)c1` (centres undefined), “inactive”.
Then `CCSc1nnc(NC(=O)Cc2ccccc2OC)s1`, with “inactive”; and `Cc1ccc2nc(N(CCN(C)C)C(=O)C3=COCCO3)sc2c1`, with “inactive”.
For `Cc1ccc(CNC(=O)CCS(=O)(=O)c2ccc3c(c2)CC(C)N3C(=O)C2CC2)o1` (centres undefined) the value was 10.4 µM (active); for `CCN(CC)C(=O)Oc1ccc(Br)cc1C(=O)Nc1ccc(F)c(Cl)c1`, 9.28 µM (active).
As to `CCOC(=O)C1=C(C)NC(C)=C(C(=O)OCC)C1c1ccccn1`, the Potency entry was “inactive”.
With `Cc1ccc2nc(C)c3c(c2c1)N(c1ccccc1)CC3`, the Potency was 5.86 µM (active).
On to `O=C(COc1ccc(Cl)cc1)Nc1ccc2c(c1)OCO2`, for which the Potency entry is “inactive”.
Then `CCOc1ccc2nc(N(CCN(C)C)C(=O)c3ccc4ccccc4c3)sc2c1`, with “inactive”.
Then `COc1ccc(NC(=O)c2cc([N+](=O)[O-])ccc2NC(=O)CNC2CCCCC2C)c(OC)c1` (centres undefined), with 6.57 µM (active); and `CCOC(=O)C1=C(C)NC(=S)NC1c1cccs1` (centres undefined), with “inactive”.
Consider `CCOC(=O)C1(CCOC)CCN(Cc2cc3ccccc3s2)CC1`, for which the Potency result is “inactive”.
For the compound `CN(Cc1ccccc1)C(=O)c1ccc(COc2ccccc2)cc1`, the Potency entry is “inactive”.
Then `CC(CN1CCCCC1)c1ccccc1` (centres undefined), with “inactive”; and `CCOC(=O)c1cc2c(n(-c3ccc(C)cc3)c1=O)CCCC2=O`, with “inactive”.
For `CCOC(=O)c1cnc(-n2nc(C)cc2C)nc1-n1nc(C)cc1C` the value was “inactive”.
In the case of `NS(=O)(=O)c1ccc(CCNC(=O)CCCn2c(SCC(=O)N3CCCC3)nc3ccsc3c2=O)cc1`, the Potency entry is “inactive”.
Consider `CC1CCN(C(=O)c2ccccc2NC(=O)Cc2ccccc2)CC1`, for which the Potency result was “inactive”.
As to `CC(C)n1c(=O)c(C=Nc2ccc(Br)cc2)c(O)n(Cc2ccco2)c1=O`, the Potency is 13.1 µM (active).
For `CCOC(=O)N1CCN(C(=O)C(=O)Nc2sc3c(c2C#N)CC(C)(C)OC3)CC1` the value was “inactive”; for `COc1ccc(S(=O)(=O)N2CCC(C(=O)NCCC(=O)NCc3cccc(OC)c3)CC2)cc1`, “inactive”; for `CCOc1ccc(NC(=O)NNC(=O)c2ccc(Cl)cc2Cl)cc1`, “inactive”.
For `COc1ccc(/C=C/C(=O)Nc2ccc3c(c2)OCCO3)cc1OC` the value was “inactive”; for `O=Cc1cn(Cc2ccc(F)cc2Cl)c2ccccc12`, “inactive”.
Turning to `CCOc1ccc2[nH]c(=O)c(CN(Cc3nnnn3CCc3ccccc3)CC3CCCO3)cc2c1` (centres undefined), the Potency is 13.1 µM (active).
For `COc1ccc(CNC(=O)C2CCN(S(=O)(=O)N3CCOCC3)CC2)cc1` the value was “inactive”; for `Cc1ccc(S(=O)(=O)CC(=O)Nc2sc(C)c(C)c2C(N)=O)cc1`, “inactive”.
In the case of `COc1ccc(S(=O)(=O)NNC(=O)Nc2ccc(C)cc2)c(OC)c1`, the Potency entry is “inactive”.
`Cc1ccc(/C=N/NC(=O)c2cc3ccccc3cc2O)o1`: the Potency is 0.586 µM (active).
For `O=C(COC(=O)Cc1ccccc1F)NCCc1ccccc1` the value was “inactive”.
For `Cc1ccc2c(c1)N(C(=O)CCC(=O)NCc1cccnc1)CCO2` the value was “inactive”.
Take `Oc1cccc(/C=N/Nc2ccc(Cl)nn2)c1O`: the Potency is 0.415 µM (active).
Then `CCc1ccc(Nc2n[n+](-c3ccccc3)c(-c3cccc(Cl)c3Cl)s2)cc1`, with 4.15 µM (active); and `Nc1c(C(=O)Nc2ccc3c(c2)OCCO3)nnn1Cc1ccccc1`, with “inactive”; and `c1ccc2cc(CCCc3cc4ccccc4cn3)ncc2c1`, with “inactive”.
For `C=CCOc1cccc(C2NC(=O)c3ccccc3O2)c1` (centres undefined) the value was “inactive”; for `COc1ccc(N(CC(=O)NCC2CCCO2)C(=O)CCC(=O)Nc2nccs2)c(OC)c1` (centres undefined), “inactive”.
As for `Cc1ccc(N2CC(C(=O)Nc3cc(Cl)ccc3-n3cncn3)CC2=O)cc1` (centres undefined), the Potency entry was “inactive”.
Consider `Cc1ccc2c(c1)N(CC(=O)NCC1CCCO1)C(=O)CO2` (centres undefined), for which the Potency result was “inactive”.
Then `COc1cccc(C(=O)NCCS(=O)(=O)NCC2CCCO2)c1` (centres undefined), with “inactive”.

Source of the values: PubChem BioAssay AID504832 (National Center for Advancing Translational Sciences (NCATS), 2011).
